About 83,000 compounds went through this panel and 20% of them were active in at least one assay; those are over-represented in the sample as a whole.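 The test compound was applied at a single concentration to cells in 96-well plates for 48 hours, and percent growth was recorded.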 Values without a mark were called inactive. Active and inactive are the calls of the source. Rule for the calls: active = growth percent below 10; inactive = the rest.
These compounds were tested on UACC-62 melanoma (assay: NCI-60 one-dose screen, 48 h (100 = growth as untreated, 0 = no growth, -100 = all killed)). Details: 10 µM unless noted.

Q: `COc1cccc(OC(=O)c2ccccc2)c1OC(=O)c1ccccc1` was tested. Which growth did it give?
A: 66%

Q: How did the growth turn out when `COC(=O)c1ccc(C(=O)Nc2ccccc2N)cc1` was run?
A: 61.2%

Q: With `CCSc1nnc2c3cc(Br)ccc3n(C)c2n1` as the compound, how does the growth read?
A: 103%

Q: With `N#CCCN1CCN(CCC#N)C1=S` as the compound, how does the growth read?
A: 91.4%

Q: `COC(=O)/C=C1/CCC2C3CCC4=CC(=O)C(Br)CC4(C)C3C(=O)CC12C` (stereo unspecified) was tested. Which growth did it give?
A: 73.5%

Q: Which growth does the source give for `NC(=O)c1cc(Cl)ccc1NC(=O)COc1ccccc1` here?
A: 56.7%

Q: How did the growth turn out when `CN1CCN(CCCn2c3c(sc4ncccc43)c(=O)n3nnc(-c4ccccc4)c23)CC1` was run?
A: 91%

What follows are compounds tested on LOX IMVI melanoma in the same assay as above. Details: 10 µM unless noted.

Q: With `O=C1C(Cl)=C(NCCCN2CCOCC2)C(=O)c2ccccc21` as the compound, how does the growth read?
A: 54.2%

Q: With `COc1cccc(OC)c1OC(=O)c1ccccc1` as the compound, how does the growth read?
A: 92.7%

Q: For `Oc1ccc2ccccc2c1C1NN=C(c2ccccc2)S1` (stereo unspecified), which growth is on record?
A: 13.8%

Q: `CCCCC/C=C\C/C=C/CCCCCCCCNC(=O)Nc1ccc([N+](=O)[O-])cc1` was tested. Which growth did it give?
A: 17.4%

Q: Which growth does the source give for `CCN1CCN(C(=S)SCC(=O)Nc2nc3ccc(OC)cc3s2)CC1` here?
A: 91.3%

Q: `Cn1c2ccccc2c2nn(Cc3ccccc3)c(=O)nc21` was tested. Which growth did it give?
A: 102%

Q: How did the growth turn out when `Cn1c2ccccc2c2nn(C(=O)c3ccccc3)c(=O)nc21` was run?
A: 99.3%

Q: With `COc1ccc(OC2=C(C#N)C(=N)N3c4ccccc4Sc4ccccc4C3N2)cc1` (stereo unspecified) as the compound, how does the growth read?
A: 87.4%

Q: With `NC(=S)N/N=C1\c2ccccc2-c2c(F)c(F)c(F)c(F)c21` as the compound, how does the growth read?
A: 86.6%

Q: Which growth does the source give for `NC(=O)c1cc(I)ccc1NC(=O)COc1ccc(Cl)cc1Cl` here?
A: 93.3%

Q: With `CCC12CCC3c4ccc(O)cc4CCC3C1CC(O)C2O` (stereo unspecified) as the compound, how does the growth read?
A: 81%

Q: `O=C1NC(=O)C(CSc2ccccc2)(c2ccccc2)N1` (stereo unspecified) was tested. Which growth did it give?
A: 89.6%

Q: Which growth does the source give for `C=C(C)COC(=O)c1ccccc1C(=O)OCC1(C)CO1` (stereo unspecified) here?
A: 84.5%

Q: `O=c1nc(NO)[nH]c(=O)n1Cc1ccc(F)cc1` was tested. Which growth did it give?
A: 101%

Q: How did the growth turn out when `NC(=O)c1cc(I)ccc1NC(=O)COc1ccccc1` was run?
A: 52.1%

Q: Which growth does the source give for `CC(=O)OC[C@H](O)[C@@]1(O)CC[C@H]2[C@@H]3CCC4=CC(=O)CC[C@]4(C)[C@H]3[C@@H](O)C[C@@]21C` here?
A: 103%

Q: How did the growth turn out when `COc1cc(NC(=O)COc2ccccc2)c(C(N)=O)cc1OC` was run?
A: 59.1%

Q: For `COc1ccc(Nc2[nH]n(C3=Nc4ccccc4Sc4ccccc43)c(=O)c2C#N)cc1`, which growth is on record?
A: 54.6%

Q: `COc1c(Cl)ccc2c(-c3nc4cc(Cl)c(F)cc4s3)cc(=O)oc12` was tested. Which growth did it give?
A: -80.2% (active)

Q: Which growth does the source give for `Cn1c2ccc(Cl)cc2c2nn(C(=O)c3ccccc3)c(=O)nc21` here?
A: 98.1%

Q: For `CC(=O)Nc1ccc(S(=O)(=O)N/N=C\c2ccc(Cl)c(Cl)c2)cc1`, which growth is on record?
A: 98.7%

Q: With `COc1ccc(/C=C(\C#N)c2ccc(OC)cc2)cc1` as the compound, how does the growth read?
A: 48.3%

Q: `CCCCNNC(=O)c1ccc(Br)cc1` was tested. Which growth did it give?
A: 62.1%

Q: For `CC(=O)c1cc(C)c(OC(=O)c2ccccc2)c(C)c1`, which growth is on record?
A: 90.2%

Q: For `Clc1nc(-c2ccccn2)nc2sc3c(c12)CCCCCC3`, which growth is on record?
A: 67.8%

Q: For `Cc1ccc(C(=O)Nc2ccccc2N)cc1`, which growth is on record?
A: 89.5%

Q: Which growth does the source give for `Oc1ccccc1/C=N/Nc1nc2ccccc2s1` here?
A: 37.2%

Q: Which growth does the source give for `COc1cccc(OC(=O)c2ccccc2)c1OC(=O)c1ccccc1` here?
A: 63%

Q: How did the growth turn out when `COC(=O)c1ccc(C(=O)Nc2ccccc2N)cc1` was run?
A: 97.7%

Q: Which growth does the source give for `CCSc1nnc2c3cc(Br)ccc3n(C)c2n1` here?
A: 96%

Q: `N#CCCN1CCN(CCC#N)C1=S` was tested. Which growth did it give?
A: 104%

Q: `COC(=O)/C=C1/CCC2C3CCC4=CC(=O)C(Br)CC4(C)C3C(=O)CC12C` (stereo unspecified) was tested. Which growth did it give?
A: 38.2%

Q: How did the growth turn out when `NC(=O)c1cc(Cl)ccc1NC(=O)COc1ccccc1` was run?
A: 59.4%

Q: Which growth does the source give for `CN1CCN(CCCn2c3c(sc4ncccc43)c(=O)n3nnc(-c4ccccc4)c23)CC1` here?
A: -96% (active)
